The text below walks through data of PubChem BioAssay (NCATS).

Structures are written as SMILES. Inconclusive results are not listed. Unmarked numbers belong to inactive results. Active and inactive are the calls of the source. Calls follow the shape of the dose curve; as a rule, active = well fitted inhibition curve with a large enough effect; inconclusive = small, poorly fitted or top-dose-only effect; inactive = flat fitted curve, though single readings scatter.
Potency is read from the fitted curve at half-maximal effect.

The first test in a line: qHTS profiling for inhibitors of Plasmodium falciparum proliferation (AID 504749). Also: nearly all actives have a fitted effect of over 60% in size.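 As to activity, negative = inhibition: 0% = DMSO vehicle and full inhibition = artemisinin control.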 Particulars: P. falciparum in erythrocytes, SYBR Green DNA, 72 h; at 12.8 µM (top of the series); parasite line A. From the text:
NIH National Institute of Allergy and Infectious Diseases [NIAID] NIH Chemical Genomics Center [NCGC] MLPCN Grant: None Assay Provider: Xinzhuan Su, NIAID NCGC Assay Overview: Plasmodium falciparum is a virulent malarial parasite that kills 1-2 million people worldwide each year. Transmitted by mosquitoes, the sporozoite form of the parasite enters the blood stream to infect hepatocytes, where they become merozoites that infect red blood cells (erythrocytes). Within erythrocytes, merozoites begin a […] cycle of growth and division, after which the parasite is released to infect new red blood cells. Gametocytes, which form within erythrocytes as well, circulate in the bloodstream and are ingested by the mosquito, thereby completing the life cycle. To profile malarial isolates for differential chemical responses and to identify inhibitors of malarial growth, an assay that measures P. falciparum growth and replication within erythrocytes was employed. This assay uses a DNA binding fluorescent dye (SYBR Green) to detect parasite DNA following cell lysis. Because mature erythrocytes lack DNA, only Plasmodium-derived DNA is detected.
NCGC Assay Protocol Summary: The SYBR Green viability assay was adapted from a method described previously (Plouffe et al., 2008). For screening 3 ul culture medium was dispensed into 1536 well black clear bottom plates (Aurora Biotechnologies) using a Multidrop Combi (Thermo Fisher Scientific Inc.), 23 nL compounds in DMSO were added by a pin tool (Kalypsys), and 5 ul of erythrocytes infected with P. falciparum (0.3% parasitemia, 2.5% hematocrit final concentration) were added. The plates were incubated at 37 C in a humidified incubator in 5% CO2 for 72 h, and 2 ul lysis buffer (20 mM Tris HCl, 10 mM EDTA, 0.16% saponin, 1.6% triton X, 10X SYBR Green I supplied as 10,000X […] by Invitrogen) was added to each well. The plates were mixed for 25 sec with gentle shaking and incubated overnight at room temperature in the dark. The following morning, fluorescence intensity at 485(14) nm excitation and 535(25) nm emission wavelengths was measured on an EnVision (Perkin Elmer) plate reader. Plate reads were normalized relative to the control inhibitor (0.29 uM artemisinin) and vehicle (DMSO) wells present on each plate and then corrected by an algorithm using vehicle-only control plates at the beginning and end of the compound plate stack.
On the technique in general: Quantitative high-throughput screening tests each substance at several concentrations.
Take `Nc1nc2c(c(=O)[nH]1)N(C=O)[C@H](CNc1ccc(C(=O)N[C@@H](CCC(=O)O)C(=O)O)cc1)CN2`: the activity, negative = inhibition was 9.3%.
As to `COc1ccc([C@@H]2CNC(=O)C2)cc1OC1CCCC1`, the activity, negative = inhibition is 9.55%.

Still in this test, the particulars now being: P. falciparum in erythrocytes, SYBR Green DNA, 72 h; at 12.8 µM (top of the series); parasite line B.
As for `Nc1nc2c(c(=O)[nH]1)N(C=O)[C@H](CNc1ccc(C(=O)N[C@@H](CCC(=O)O)C(=O)O)cc1)CN2`, the activity, negative = inhibition was 7.79%.
Take `COc1ccc([C@@H]2CNC(=O)C2)cc1OC1CCCC1`: the activity, negative = inhibition was -3.14%.

Staying with this test, now noted: P. falciparum in erythrocytes, SYBR Green DNA, 72 h; at 28.7 µM (top of the series); parasite line A.
Consider `COc1ccc2c(c1OC)C(=O)OC2[C@H]1c2c(cc3c(c2OC)OCO3)CCN1C` (some centres undefined), for which the activity, negative = inhibition is 5.64%.
Regarding `OCC(O)C(O)C(O)CO` (centres undefined), the activity, negative = inhibition is 4.99%.

The same test, now with this note: P. falciparum in erythrocytes, SYBR Green DNA, 72 h; at 28.7 µM (top of the series); parasite line B.
On to `COc1ccc2c(c1OC)C(=O)OC2[C@H]1c2c(cc3c(c2OC)OCO3)CCN1C` (some centres undefined), for which the activity, negative = inhibition was 5.33%.
As for `OCC(O)C(O)C(O)CO` (centres undefined), the activity, negative = inhibition is 7.38%.

Staying with this test, now noted: P. falciparum in erythrocytes, SYBR Green DNA, 72 h; parasite line A.
Regarding `COc1cccc2c1C(=O)c1c(O)c3c(c(O)c1C2=O)C[C@@](O)(C(=O)CO)C[C@@H]3O[C@H]1C[C@H](N)[C@H](OC2CCCCO2)[C@H](C)O1` (some centres undefined), the Potency was 3160 nM (active).
Turning to `CCCCCCCCCCCC(CC1OC(=O)C1CCCCCC)OC(=O)C(CC(C)C)NC=O` (centres undefined), the Potency was 355 nM (active).
`CCC(C(=O)O)C1CCC(C)C(C(C)C(O)C(C)C(=O)C(CC)C2OC3(C=CC(O)[C@@]4(CC[C@](C)(C5CC[C@@](O)(CC)C(C)O5)O4)O3)C(C)CC2C)O1` (some centres undefined): the Potency is 1000 nM (active).

Staying with this test, now noted: P. falciparum in erythrocytes, SYBR Green DNA, 72 h; parasite line B.
In the case of `COc1cccc2c1C(=O)c1c(O)c3c(c(O)c1C2=O)C[C@@](O)(C(=O)CO)C[C@@H]3O[C@H]1C[C@H](N)[C@H](OC2CCCCO2)[C@H](C)O1` (some centres undefined), the Potency was 4470 nM (active).
Consider `CCCCCCCCCCCC(CC1OC(=O)C1CCCCCC)OC(=O)C(CC(C)C)NC=O` (centres undefined), for which the Potency was 708 nM (active).
As for `CCC(C(=O)O)C1CCC(C)C(C(C)C(O)C(C)C(=O)C(CC)C2OC3(C=CC(O)[C@@]4(CC[C@](C)(C5CC[C@@](O)(CC)C(C)O5)O4)O3)C(C)CC2C)O1` (some centres undefined), the Potency was 1120 nM (active).
